The results in this text go back to the supplement of paper PMC6522484.

± gives the standard deviation of the averaged measurements.

Experiment [1] deals with DLD1. Description: cell viability (CellTiter-Glo) relative to plate median (fraction of plate median); higher = more viable cells. The conditions noted are these: 5 µM; treatment time 24 h; reporter: 7TFP. The essentials: (§1)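 Two independent replicates were averaged for each reported value. Library compounds were applied at a final 5 µM for 24 h to colorectal cancer cell lines stably expressing lentiviral TCF/Wnt firefly luciferase reporters. Firefly luciferase or CellTiterGlo luminescence from each well was normalised to the plate median.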
(In general: Cellular ATP, detected with luciferase, serves as a proxy for viable cell number.)

The test system of another experiment is HCT116. The description is as above. The following applies: 5 µM; treatment time 24 h; reporter: TCF4/Wnt. The essentials:
as §1

Experiment [2] relates to SW480. Described as above. The following applies: 5 µM; treatment time 24 h; reporter: 7TFP. Summed up:
as §1

Experiment [3] has as its system DLD1. Description: TCF/Wnt firefly luciferase reporter signal relative to plate median (fraction of plate median); higher = higher Wnt reporter signal. The following applies: 5 µM; treatment time 24 h; reporter: 7TFP. Summed up:
as §1

Experiment [4] concerns SW480. The description is as above. The following applies: 5 µM; treatment time 24 h; reporter: 7TFP. The essentials: as §1

On to `CC[C@H](C)[C@H]1O[C@]2(C=C[C@@H]1C)C[C@@H]1C[C@@H](C/C=C(\C)[C@@H](O[C@H]3C[C@H](OC)[C@@H](O[C@H]4C[C@H](OC)[C@@H](O)[C@H](C)O4)[C@H](C)O3)[C@@H](C)/C=C/C=C3\CO[C@@H]4[C@H](O)C(C)=C[C@@H](C(=O)O1)[C@]34O)O2.CO[C@H]1C[C@H](O[C@H]2[C@H](C)O[C@@H](O[C@@H]3/C(C)=C/C[C@@H]4C[C@@H](C[C@]5(C=C[C@H](C)[C@@H](C(C)C)O5)O4)OC(=O)[C@@H]4C=C(C)[C@@H](O)[C@H]5OC/C(=C\C=C\[C@@H]3C)[C@]54O)C[C@@H]2OC)O[C@@H](C)[C@@H]1O`, for which the cell viability in the experiment on DLD1 [1] turned out to be 0.893 ± 0.083; in the experiment with HCT116, 0.931 ± 0.0028; with SW480 [2], 1.01. The “TCF/Wnt firefly luciferase reporter signal” value was 0.977 ± 0.089 in the experiment on DLD1 [3] and 0.987 ± 0.033 with SW480 [4].

As to `CCNc1nc(Cl)nc(NC(C)C)n1`, the cell viability was found to be 0.981 ± 0.017 with DLD1 [1], 1.07 ± 0.064 in the experiment on HCT116 and 0.946 ± 0.023 in the experiment with SW480 [2]. Also, the entries for the “TCF/Wnt firefly luciferase reporter signal” value in the experiment on DLD1 [3] and with SW480 [4] were 0.965 ± 0.0071 and 0.976 ± 0.0071, respectively.

In the case of `CC(C)=CCOc1c2occc2cc2ccc(=O)oc12`, the values for the cell viability in the experiment on DLD1 [1], with HCT116 and with SW480 [2] were 1.03 ± 0.086, 0.997 ± 0.1 and 1.01 ± 0.014, respectively. In addition, the figures for the “TCF/Wnt firefly luciferase reporter signal” value in the experiment with DLD1 [3] and with SW480 [4] were 1.12 ± 0.05 and 0.998 ± 0.16, respectively.

As to `COc1cccc(C2(O)CCCCC2CN(C)C)c1` (stereo not given), the cell viability was 0.997 ± 0.019 in the experiment with DLD1 [1], 1.03 ± 0.047 in the experiment with HCT116 and 1 ± 0.036 in the experiment with SW480 [2]. Moreover, the “TCF/Wnt firefly luciferase reporter signal” value in the experiment with DLD1 [3] is 1.09 ± 0.057; in the experiment with SW480 [4], 1.09 ± 0.021.

Take `Nc1ccc([As](=O)(O)O)cc1`: the cell viability in the experiment on DLD1 [1] worked out at 1.01 ± 0.021; in the experiment with HCT116, 1.09 ± 0.092; in the experiment on SW480 [2] it was 0.941 ± 0.04. In addition, the “TCF/Wnt firefly luciferase reporter signal” value in the experiment with DLD1 [3] stood at 0.976 ± 0.063; in the experiment on SW480 [4], 0.962 ± 0.028.

Take `CC[C@@]1(O)C[C@H](O[C@H]2C[C@H](N(C)C)[C@H](O)[C@H](C)O2)c2c(cc3c(c2O)C(=O)c2c(O)ccc(O)c2C3=O)[C@H]1C(=O)OC`: the cell viability was 0.893 ± 0.075 with DLD1 [1], 0.548 ± 0.029 with HCT116 and 1.05 ± 0.042 with SW480 [2]. Also, the “TCF/Wnt firefly luciferase reporter signal” value was found to be 0.569 ± 0.068 with DLD1 [3] and 0.711 ± 0.016 in the experiment with SW480 [4].

As for `O=C(O)c1cccc2nc3ccccc3nc12` [1-Phenazinecarboxylic acid], the cell viability amounted to 1.12 ± 0.16 in the experiment on DLD1 [1], 1.05 in the experiment with HCT116 and 1.32 ± 0.11 in the experiment with SW480 [2]. Further, the “TCF/Wnt firefly luciferase reporter signal” value with DLD1 [3] turned out to be 0.986 ± 0.091; in the experiment on SW480 [4] it was 1.03 ± 0.12.

Turning to `C[N+]1(C)CCCC(OC(=O)C(O)(c2ccccc2)c2ccccc2)C1` (stereo not given), the cell viability with DLD1 [1] worked out at 0.965 ± 0.036; in the experiment on HCT116, 0.936 ± 0.063; in the experiment with SW480 [2], 1.01 ± 0.014. In addition, the entries for the “TCF/Wnt firefly luciferase reporter signal” value with DLD1 [3] and in the experiment with SW480 [4] were 1.05 ± 0.014 and 0.957 ± 0.043, respectively.

`COc1c2c(c(CC=C(C)C)c3oc(=O)c(-c4ccc(O)cc4)c(O)c13)OC(C)(C)C=C2`: the cell viability is 0.9495 ± 0.0021 in the experiment with DLD1 [1], 0.985 ± 0.064 in the experiment with HCT116 and 1.01 ± 0.035 in the experiment on SW480 [2]. The “TCF/Wnt firefly luciferase reporter signal” value with DLD1 [3] came to 0.969 ± 0.016; in the experiment with SW480 [4], 0.985 ± 0.012.

Turning to `COS(C)(=O)=O`, the results for the cell viability with DLD1 [1], in the experiment with HCT116 and in the experiment on SW480 [2] were 1.07 ± 0.071, 0.901 ± 0.021 and 1.015 ± 0.0071, respectively. For the same molecule, the “TCF/Wnt firefly luciferase reporter signal” value in the experiment on DLD1 [3] was 0.98 ± 0.14; with SW480 [4] it was 0.958 ± 0.074.

Consider `C[C@H]1O[C@@H](O[C@H]2[C@@H](O)C[C@H](O[C@H]3[C@@H](O)C[C@H](O[C@H]4CC[C@@]5(C)[C@H](CC[C@@H]6[C@@H]5CC[C@]5(C)[C@@H](C7=CC(=O)OC7)[C@@H](O)C[C@]65O)C4)O[C@@H]3C)O[C@@H]2C)C[C@H](O)[C@@H]1O`, for which the cell viability in the experiment with DLD1 [1] is 0.632 ± 0.13; in the experiment on HCT116, 0.649 ± 0.21; in the experiment on SW480 [2], 0.765 ± 0.11. Moreover, the “TCF/Wnt firefly luciferase reporter signal” value in the experiment with DLD1 [3] was 0.611 ± 0.61; in the experiment with SW480 [4], 0.685 ± 0.25.

`CCn1cc(C(=O)O)c(=O)c2cc3c(cc21)OCO3`: the cell viability in the experiment on DLD1 [1] came out at 0.96 ± 0.016; in the experiment with HCT116, 0.949 ± 0.031; in the experiment with SW480 [2], 0.847 ± 0.27. Further, the “TCF/Wnt firefly luciferase reporter signal” value in the experiment on DLD1 [3] stood at 0.893 ± 0.058; with SW480 [4], 1 ± 0.11.

`CC[C@@]1(O)C[C@H](O[C@H]2C[C@H](N(C)C)[C@H](O[C@H]3C[C@@H]4O[C@H]5CC(=O)[C@H](C)O[C@H]5O[C@@H]4[C@H](C)O3)[C@H](C)O2)c2c(cc3c(c2O)C(=O)c2c(O)ccc(O)c2C3=O)[C@H]1C(=O)OC` [Cinerubin-B]: the cell viability in the experiment on DLD1 [1] was found to be 1.04 ± 0.12; in the experiment with HCT116, 0.993 ± 0.067; in the experiment with SW480 [2], 1.01 ± 0.028. In addition, the “TCF/Wnt firefly luciferase reporter signal” value with DLD1 [3] was determined as 0.991 ± 0.15; with SW480 [4], 1.07 ± 0.028.
